The source of these data is PubChem BioAssay (Tox21).

Records with an inconclusive call do not appear. A number with no mark means an inactive call. Activity calls are given as the source filed them. Calls follow the shape of the dose curve; as a rule, active = well fitted cell-killing curve with a large enough effect in the repeat runs; inconclusive = weak or mixed curves, or effect the other way; inactive = flat fitted curve, though single readings scatter.
% is scaled to controls: 0 for no effect and ±100 for the full control effect; potency is read from the fitted curve at half-maximal effect.

The assay can be described thus: qHTS RealTime-Glo MT Cell Viability Assay in HEK293 cells - 40 hour (AID 1224874). Also: nearly all actives have a fitted effect of over 50% in size. The note with it: RealTime-Glo luminescence; max response: active compounds read low. From the text:
U.S. Tox21 Program National Center for Advancing Translational Sciences [NCATS] NIH Chemical Genomics Center [NCGC] U.S. Environmental Protection Agency [EPA] National Institutes of Environmental Health Sciences [NIEHS] National Toxicology Program [NTP] U.S. Food and Drug Administration [FDA] Tox21 Assay Overview: Measure of cell viability is critical in the cell-base assay. Analysis of cell viability is necessary for the characterization of cell responses to cytotoxic drugs and environmental stress. A RealTime-Glo MT Cell Viability Assay to monitor cell viability in real time of continues cell culture during 40 hours of compound treatment was used to screen Tox21 10K library compounds in Hek293 cells. The RealTime-Glo MT Cell Viability Assay is a nonlytic, homogeneous, bioluminescent method to measure cell viability in real time using a simple, plate-based method. The assay involves adding NanoLuc luciferase and a cell-permeant prosubstrate to cells in culture. Viable cells reduce the proprietary prosubstrate to generate a substrate for NanoLuc luciferase. This substrate diffuses from cells into the surrounding culture medium, where it is rapidly used by the NanoLuc Enzyme to produce a luminescent signal. The signal correlates with the number of viable cells, making the assay well suited for cytotoxicity studies.
Tox21 Assay Protocol Summary: The mixture of Hek293 cell suspension and reagents were dispensed at 600cells/6 ul/well in 1536-well tissue culture treated black solid bottom plates using a Multidrop dispenser. After the assay plates were incubated at a 37 C/5% CO2 incubator for 5 hours, 23 nL of compounds dissolved in DMSO, positive and negative controls was transferred to the assay plate by a pintool work station. The plates were incubated at 37 C for 40 hours. The luminescence intensity were measured at 0h, 8h, 16h, 24h, 32h and 40h time points using ViewLux plate reader during compound treatment.
`CCc1nn(C)c(C(=O)NCc2ccc(C(C)(C)C)cc2)c1Cl`: the Potency was 0.0977 µM (active). Consider `O=c1oc2ccccc2c(O)c1Cc1c(O)c2ccccc2oc1=O`, for which the max response was 0.643%. On to `CCCCN(CCCC)C(=S)[S-].CCCCN(CCCC)C(=S)[S-].[Zn+2]`, for which the Potency is 11 µM (active). Turning to `CN(C)C1CSSSC1`, the max response was 3.22%. Same read-out and setting: as for `BrCBr`, the figure is 10.5%; as for `NNC(=O)c1ccccc1`, -4.85%; as for `BrCC(Br)c1ccccc1` (stereo not given), 1.25%. On the same count and under the same terms, as for `CCOCCOC(C)=O`, the figure is 4.22%. For the compound `CCCCCCCCCC[N+](C)(C)CCCCCCCCCC`, the Potency is 0.977 µM (active). With `Cc1ccc(C(=O)Cl)cc1`, the max response was -5.57%. As to `CCOCn1c(-c2ccc(Cl)cc2)c(C#N)c(Br)c1C(F)(F)F`, the Potency was 4.36 µM (active). Same read-out and setting: as for `COC12CC[C@@]3(C[C@@H]1C(C)(O)C(C)(C)C)[C@H]1Cc4ccc(O)c5c4[C@@]3(CCN1CC1CC1)[C@H]2O5` (stereo not given in full), the figure is 24.4 µM (active); as for `CCCCCCCCCCCCCC[P+](CCCCCC)(CCCCCC)CCCCCC` (tested in a mixture with another compound), 3.47 µM (active). For `CNC(C)Cc1ccc2c(c1)OCO2` (stereo not given), the max response is -1.8%. The same measure, in the same setting: as for `CC(C)CBr`, the figure is 0.766%; as for `CC(=O)Nc1ccc2c(c1)Cc1ccccc1-2`, -12.3%; as for `CC(C)CC(C)N` (stereo not given), 4.09%.

For the compound `CCCCCCCCCCCCCCC(Br)C(=O)O` (stereo not given), the max response is -7.18%. On to `COc1cccc2c1C(=O)c1c(O)c3c(c(O)c1C2=O)C[C@@](O)(C(=O)CO)CC3OC1CC(N2CCOC(OC)C2)C(O)C(C)O1` (stereo not given in full), for which the Potency is 0.0213 µM (active).

As for `CC(C)(C)C(O)/C(=C\c1ccc(Cl)cc1Cl)n1cncn1` (stereo not given), the Potency was 26.5 µM (active). On the same count and under the same terms, as for `CC(C)(C)c1ccc(CSc2cnn(C(C)(C)C)c(=O)c2Cl)cc1`, the figure is 0.0069 µM (active). `CN(C)CCc1c[nH]c2ccc(O)cc12`: the max response was 2.26%. `CC1(C)CN=C(NN=C(/C=C/c2ccc(C(F)(F)F)cc2)/C=C/c2ccc(C(F)(F)F)cc2)NC1`: the Potency is 38.9 µM (active). The same measure, in the same setting: as for `C[C@]12CC[C@H]3[C@@H](CCC4=CC(=O)CC[C@@]43C)[C@@H]1CC[C@@H]2O`, the figure is 48.6 µM (active); as for `C=CC(=O)OCCCCOC(=O)C=C`, 34.7 µM (active). As to `CCCCCCCCCCBr`, the max response is -10.6%. Take `Clc1ccc(CCC(Cn2ccnc2)Sc2c(Cl)cccc2Cl)cc1` (stereo not given): the Potency is 8.49 µM (active). On the same count and under the same terms, as for `CC(C)(O)c1cnn2c(-c3ccc(F)c(-c4c(F)cccc4C#N)c3)cnc2n1`, the figure is 4.9 µM (active). Regarding `Oc1ccc(C(c2ccc(O)cc2)(C(F)(F)F)C(F)(F)F)cc1`, the Potency is 38.7 µM (active). Turning to `Nc1ccc([N+](=O)[O-])cc1Cl`, the max response is -7.63%. In the case of `CCCN(CCC)c1c([N+](=O)[O-])cc(S(N)(=O)=O)cc1[N+](=O)[O-]`, the Potency was 35.4 µM (active). On to `CCS(=O)(=O)c1cccnc1S(=O)(=O)NC(=O)Nc1nc(OC)cc(OC)n1`, for which the max response was 6.92%. `CCC(C)c1cc([N+](=O)[O-])cc([N+](=O)[O-])c1OC(=O)C=C(C)C` (stereo not given): the Potency was 21.9 µM (active). Take `CC1(C)[C@H](C(=O)O[C@H](C#N)c2cccc(Oc3ccccc3)c2)[C@@H]1/C=C(\Cl)C(F)(F)F`: the max response is -24.1%.

`CC1(c2ccc(Oc3ccccc3)cc2)OC(=O)N(Nc2ccccc2)C1=O` (stereo not given): the Potency was 49.3 µM (active).

For the compound `O=C(CCl)Nc1ccccc1`, the Potency was 38.9 µM (active). `N#Cc1c(-c2ccc(Cl)cc2)[nH]c(C(F)(F)F)c1Br`: the Potency is 1.23 µM (active). As to `C=CC(=O)N(C)C`, the max response was -0.539%.

On to `CN(C)S(=O)(=O)N(SC(F)(Cl)Cl)c1ccccc1`, for which the Potency was 4.36 µM (active).

On to `O=C1c2ccccc2C(=O)C1C(=O)C(c1ccccc1)c1ccc(Cl)cc1` (stereo not given), for which the max response is -21.2%.
